# Data reported in PubChem BioAssay (EPA / NIEHS).
# “And” between values parts separate entries of the source, which are not always exact repeats. Identical values can stand only once. Records with an inconclusive call do not appear. Where a structure was tested more than once in an assay, its records may differ in their call. The source made the active and inactive calls. How the source made its calls, unless noted: active means hit-call score of the fitted dose curve at least 0.9, where 1 is the maximum; inconclusive means response in the unintended direction; inactive means score below 0.9.
# Experiments:
# [1] = molecular target: Estrogen receptor (Homo sapiens) (UniProt P03372); experiment: OT_ERa_GFPERaERE_0480: Odyssey Thera (OT) 8-hour HeLa Transcription Induction Assay for Estrogen Receptor (AID 2283381; active means hit-call score of the fitted dose curve at least 0.9, where 1 is the maximum; inactive means score below 0.9)
# Method in brief: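 HeLa cells expressing GFP reporter under estrogen response element, imaged 8 h after dosing. GFP induction quantified by high-content fluorescence microscopy image analysis; gain of signal fitted versus DMSO.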
# [2] = molecular target: Estrogen receptor (Homo sapiens) (UniProt P03372); experiment: OT_ERa_GFPERaERE_0120: Odyssey Thera (OT) 2-hour HeLa Transcription Induction Assay for Estrogen Receptor (AID 2283382)
# Method in brief: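 HeLa cells were dosed for 2 h, then GFP reporter induction was quantified by fluorescence microscopy with high-content image analysis. Gain of signal fitted against DMSO baseline.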
# [3] = molecular target: Retinoic acid receptor RXR-alpha (Homo sapiens) (UniProt P19793); experiment: OT_NURR1_NURR1RXRa_1440: Odyssey Thera (OT) 24-hour HEK293T Protein Complementation Assay for Nurr1/retinoid X receptor (RXR) (AID 2283386)
# Method in brief: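 HEK293T protein-fragment complementation of Nurr1 and RXRα fused to reporter fragments; compounds 24 h. Fluorescence gain from reconstituted reporter fitted versus DMSO.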
# [4] = molecular target: Peroxisome proliferator-activated receptor gamma (Homo sapiens) (UniProt P37231); experiment: OT_PPARg_PPARgSRC1_0480: Odyssey Thera (OT) 8-hour Protein-Complementation Assay for Peroxisome Proliferator-activated Receptor Gamma / SRC-1 Co-activator (AID 2283387)
# Method in brief: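 Split-YFP (IFP1/IFP2) PPARg/SRC-1 reporter, HEK293T, 37 °C, 5% CO2; 8 h compound; formaldehyde fix + Draq5; high-content imaging, N/C ratio, ≥350 cells/image, positive direction vs DMSO.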
# [5] = molecular target: Peroxisome proliferator-activated receptor gamma (Homo sapiens) (UniProt P37231); experiment: OT_PPARg_PPARgSRC1_1440: Odyssey Thera (OT) 24-hour Protein-Complementation Assay for Peroxisome Proliferator-activated Receptor Gamma/ SRC-1 Co-activator (AID 2283388)
# Method in brief: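 HEK293T cells transiently transfected with PPARg and SRC-1 fused via (Gly4Ser)2 linker to split Venus YFP fragments (IFP1/IFP2) were dosed 24 h; fixed, Draq5-stained, imaged at 488/635 nm; nuclear/cytoplasmic fluorescence ratio scored versus DMSO baseline, gain-of-signal.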
# [6] = molecular target: Estrogen receptor beta (Homo sapiens) (UniProt Q92731); experiment: OT_ER_ERbERb_1440: Odyssey Thera (OT) 24-hour HEK293T Protein-Complementation Assay for Estrogen Receptor-beta/-beta Homodimer (AID 2283380);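 further: fluorescence gain from ER beta LBD homodimer complementation read by laser scanning cytometry; scored as signal increase over DMSO baseline for both agonists and antagonists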
# Method in brief: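 Fluorescence increase, nuclear for agonists or whole-cell for antagonists, relative to DMSO vehicle, quantified by laser scanning cytometer after fixation and Draq5 staining. Readout from 24 h treatment of HEK293T cells carrying complementation-paired ER beta LBD (aa 310-547).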
# [7] = molecular target: Retinoic acid receptor RXR-alpha (Homo sapiens) (UniProt P19793); experiment: OT_NURR1_NURR1RXRa_0480: Odyssey Thera (OT) 8-hour HEK293T Protein Complementation Assay for Nurr1/retinoid X receptor (RXR) (AID 2283385)
# Method in brief: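 HEK293T cells expressing Nurr1 and RXRα fused to reporter fragments (protein-fragment complementation); fluorescence measured 8 h after dosing. Gain of signal fitted relative to DMSO.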
# [8] = CEETOX_H295R_OHPROG: CeeTox H295R High-throughput Steroidogenesis Assay for OH-Progesterone (OHPROG) (AID 2283435; active means hit-call score of the fitted dose curve at least 0.9, where 1 is the maximum; inactive means score below 0.9;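 on AC50: human adrenal H295R cells primed 48 h with 10 µM forskolin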); settings: actives raise or lower the signal
# Method in brief: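 H295R adrenal cells prestimulated 48 h with 10 uM forskolin, then exposed 48 h to chemical (0.1% DMSO final). 17alpha-hydroxyprogesterone in medium quantified by HPLC-MS/MS; bidirectional fit versus DMSO, with MTT viability measured in the same wells.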
# [9] = CEETOX_H295R_CORTISOL: CeeTox H295R High-throughput Steroidogenesis Assay for Cortisol (AID 2283438; active means hit-call score of the fitted dose curve at least 0.9, where 1 is the maximum; inactive means score below 0.9;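 further: cortisol secreted into medium quantified by LC-MS/MS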); settings: actives raise or lower the signal
# Method in brief: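 Forskolin-primed H295R cells (10 uM, 48 h) treated 48 h with test chemical in 0.1% DMSO. Cortisol in medium quantified by MTBE extraction and HPLC-MS/MS; bidirectional fit vs DMSO, MTT viability in same wells.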
# [10] = CEETOX_H295R_DOC: CeeTox H295R High-throughput Steroidogenesis Assay for DOC (AID 2283439; active means hit-call score of the fitted dose curve at least 0.9, where 1 is the maximum; inactive means score below 0.9); settings: actives raise or lower the signal
# Method in brief: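 H295R cells prestimulated 48 h with 10 uM forskolin, then exposed 48 h to test chemical (0.1% DMSO final). Medium 11-deoxycorticosterone measured by HPLC-MS/MS after MTBE extraction; bidirectional fit vs DMSO, viability checked by MTT in same wells.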
# [11] = molecular target: Bile acid receptor (Homo sapiens) (UniProt Q96RI1); experiment: OT_FXR_FXRSRC1_1440: Odyssey Thera (OT) 24-hour HEK293T Protein-Complementation Assay for Farnesoid X receptor/SRC-1 Co-activator (AID 2283384)
# Method in brief: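 HEK293T cells, 24 h after chemical dosing. FXR–SRC-1 coactivator interaction read as fluorescence from protein-fragment complementation of a split reporter. Gain of signal fitted against DMSO baseline.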
# [12] = CEETOX_H295R_OHPREG: CeeTox H295R High-throughput Steroidogenesis Assay for OH-Pregnenolone (OHPREG) (AID 2283434; active means hit-call score of the fitted dose curve at least 0.9, where 1 is the maximum; inactive means score below 0.9); settings: actives raise or lower the signal
# Method in brief: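 Hormone levels in spent medium were measured by tandem mass spectrometry following liquid-liquid extraction. Cells (H295R) had been forskolin-stimulated (10 uM, 48 h) before a 48 h chemical exposure at 0.1% DMSO, with activity fitted in both directions against DMSO.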
# [13] = molecular target: Bile acid receptor (Homo sapiens) (UniProt Q96RI1); experiment: OT_FXR_FXRSRC1_0480: Odyssey Thera (OT) 8-hour HEK293T Protein-Complementation Assay for Farnesoid X receptor/SRC-1 Co-activator (AID 2283383)
# Method in brief: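 HEK293T protein-fragment complementation assay: FXR and SRC-1 coactivator are fused to reporter fragments, and their interaction restores a fluorescent reporter. Readout was taken 8 h after dosing, with gain of signal fit relative to DMSO.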
# Chain of Estrogen receptor (Homo sapiens) (P03372 whole entry, looked up): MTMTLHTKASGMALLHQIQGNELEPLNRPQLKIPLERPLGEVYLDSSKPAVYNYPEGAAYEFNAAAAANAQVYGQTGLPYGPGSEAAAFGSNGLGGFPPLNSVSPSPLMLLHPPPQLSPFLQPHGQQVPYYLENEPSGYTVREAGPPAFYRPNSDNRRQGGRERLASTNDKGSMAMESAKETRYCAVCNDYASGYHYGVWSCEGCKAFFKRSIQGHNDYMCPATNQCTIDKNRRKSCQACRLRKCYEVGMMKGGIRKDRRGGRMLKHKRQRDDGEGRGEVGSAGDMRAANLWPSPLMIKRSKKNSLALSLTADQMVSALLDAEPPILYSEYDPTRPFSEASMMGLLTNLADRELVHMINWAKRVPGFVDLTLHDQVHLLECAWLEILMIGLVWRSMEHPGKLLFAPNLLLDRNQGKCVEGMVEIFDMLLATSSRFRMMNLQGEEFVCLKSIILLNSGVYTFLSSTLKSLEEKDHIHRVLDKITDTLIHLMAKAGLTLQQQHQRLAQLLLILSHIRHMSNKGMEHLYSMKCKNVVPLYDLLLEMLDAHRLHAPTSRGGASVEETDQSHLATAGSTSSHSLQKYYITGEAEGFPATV
# Chain of Bile acid receptor (Homo sapiens) (Q96RI1 whole entry, looked up, the tested form may be a part): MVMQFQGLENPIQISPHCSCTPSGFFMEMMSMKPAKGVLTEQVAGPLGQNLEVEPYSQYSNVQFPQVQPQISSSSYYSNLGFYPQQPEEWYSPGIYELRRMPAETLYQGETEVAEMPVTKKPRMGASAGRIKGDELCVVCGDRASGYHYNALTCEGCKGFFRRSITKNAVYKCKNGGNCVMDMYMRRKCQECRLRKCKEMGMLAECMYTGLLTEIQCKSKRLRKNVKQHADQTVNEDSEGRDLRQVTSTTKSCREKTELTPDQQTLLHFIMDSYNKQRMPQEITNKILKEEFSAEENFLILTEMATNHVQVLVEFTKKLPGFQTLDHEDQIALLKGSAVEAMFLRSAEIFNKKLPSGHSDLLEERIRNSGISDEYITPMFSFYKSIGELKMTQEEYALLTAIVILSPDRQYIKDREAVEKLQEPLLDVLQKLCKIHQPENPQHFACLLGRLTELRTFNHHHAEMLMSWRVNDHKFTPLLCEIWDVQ
# Chain of Estrogen receptor beta (Homo sapiens) (Q92731 whole entry, looked up, the tested form may be a part): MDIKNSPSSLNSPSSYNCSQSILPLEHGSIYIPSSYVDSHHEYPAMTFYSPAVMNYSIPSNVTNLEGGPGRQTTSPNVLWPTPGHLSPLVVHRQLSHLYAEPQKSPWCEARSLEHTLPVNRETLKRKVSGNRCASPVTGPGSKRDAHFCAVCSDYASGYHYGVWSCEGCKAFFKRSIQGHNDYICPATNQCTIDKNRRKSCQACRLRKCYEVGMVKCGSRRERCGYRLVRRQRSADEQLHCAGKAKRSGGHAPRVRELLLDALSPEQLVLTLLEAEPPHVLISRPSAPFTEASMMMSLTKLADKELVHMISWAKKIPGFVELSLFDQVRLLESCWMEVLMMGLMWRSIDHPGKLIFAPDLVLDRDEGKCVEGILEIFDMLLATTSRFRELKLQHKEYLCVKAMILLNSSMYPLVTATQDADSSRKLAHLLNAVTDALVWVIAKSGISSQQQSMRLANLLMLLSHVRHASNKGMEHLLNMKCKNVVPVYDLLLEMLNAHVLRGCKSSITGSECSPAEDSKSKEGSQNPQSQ
# Chain of Peroxisome proliferator-activated receptor gamma (Homo sapiens) (P37231 whole entry, looked up, the tested form may be a part): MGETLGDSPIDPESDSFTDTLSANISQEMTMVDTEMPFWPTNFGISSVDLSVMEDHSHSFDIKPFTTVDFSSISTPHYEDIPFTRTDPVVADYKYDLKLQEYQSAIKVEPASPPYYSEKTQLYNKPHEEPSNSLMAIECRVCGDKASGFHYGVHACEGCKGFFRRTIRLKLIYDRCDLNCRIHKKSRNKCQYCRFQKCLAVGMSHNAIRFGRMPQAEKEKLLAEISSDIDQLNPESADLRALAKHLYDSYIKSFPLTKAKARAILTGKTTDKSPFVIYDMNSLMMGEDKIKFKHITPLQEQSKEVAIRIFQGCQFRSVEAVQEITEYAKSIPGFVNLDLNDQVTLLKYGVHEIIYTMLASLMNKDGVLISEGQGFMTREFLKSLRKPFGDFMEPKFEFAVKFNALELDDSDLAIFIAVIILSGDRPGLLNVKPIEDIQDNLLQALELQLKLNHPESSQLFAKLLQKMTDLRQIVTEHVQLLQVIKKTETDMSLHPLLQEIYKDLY
# Chain of Retinoic acid receptor RXR-alpha (Homo sapiens) (P19793 whole entry, looked up, the tested form may be a part): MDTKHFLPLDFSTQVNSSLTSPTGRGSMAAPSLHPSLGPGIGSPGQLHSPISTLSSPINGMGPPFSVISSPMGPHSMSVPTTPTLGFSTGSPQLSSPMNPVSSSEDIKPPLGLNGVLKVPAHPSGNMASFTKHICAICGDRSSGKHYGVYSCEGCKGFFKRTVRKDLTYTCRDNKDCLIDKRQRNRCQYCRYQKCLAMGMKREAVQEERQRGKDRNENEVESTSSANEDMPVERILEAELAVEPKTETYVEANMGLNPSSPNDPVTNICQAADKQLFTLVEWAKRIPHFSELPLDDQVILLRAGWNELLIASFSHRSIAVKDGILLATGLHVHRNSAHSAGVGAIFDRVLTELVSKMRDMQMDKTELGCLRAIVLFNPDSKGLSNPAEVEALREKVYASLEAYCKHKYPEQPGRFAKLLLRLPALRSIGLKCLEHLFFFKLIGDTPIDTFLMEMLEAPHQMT
structure (smiles),measurement,setting,value
O=[N+]([O-])c1cc(C(F)(F)F)c(Cl)c([N+](=O)[O-])c1Nc1ncc(C(F)(F)F)cc1Cl,AC50,[1],17.9 µM (active)
same,AC50,[2],77.7 µM (active)
same,AC50,[3],0.641 µM (active)
same,outcome,[4],inactive
same,outcome,[5],inactive
CCc1cnc(C2=NC(C)(C(C)C)C(=O)N2)c(C(=O)O)c1 (stereo not given),outcome,[3],inactive
same,outcome,[4],inactive
same,outcome,[5],inactive
COP(=O)(NC(C)=O)SC (stereo not given),outcome,[6],inactive
same,outcome,[7],inactive
same,outcome,[3],inactive
same,outcome,[4],inactive
same,outcome,[5],inactive
same,outcome,[8],inactive
same,outcome,[9],inactive
same,outcome,[10],inactive
COc1cc(OC)nc(Sc2cccc(Cl)c2C(=O)O)n1,outcome,[7],inactive
same,outcome,[3],inactive
same,outcome,[4],inactive
same,outcome,[5],inactive
Nc1nc(N)nc(NC2CC2)n1,outcome,[6],inactive
same,outcome,[11],inactive
same,outcome,[7],inactive
same,outcome,[3],inactive
same,outcome,[12],inactive
same,outcome,[8],inactive
same,outcome,[9],inactive
same,outcome,[10],inactive
CNc1cnn(-c2cccc(C(F)(F)F)c2)c(=O)c1Cl,outcome,[6],inactive
same,outcome,[13],inactive
same,outcome,[11],inactive
same,outcome,[7],inactive
same,outcome,[3],inactive
same,outcome,[4],inactive
same,outcome,[5],inactive
same,outcome,[12],inactive
same,outcome,[8],inactive
same,outcome,[9],inactive
same,outcome,[10],inactive
CNC(=O)Oc1cccc2c1OC(C)(C)O2,outcome,[1],inactive
same,outcome,[2],inactive
same,outcome,[11],inactive
same,outcome,[7],inactive
same,outcome,[4],inactive
same,outcome,[5],inactive
same,outcome,[12],inactive
same,AC50,[8],30.9 µM (active)
same,outcome,[9],inactive
same,outcome,[10],inactive
CC(C1CC1)C(O)(Cn1cncn1)c1ccc(Cl)cc1 (stereo not given),AC50,[6],31.1 µM (active)
same,outcome,[7],inactive
same,outcome,[4],inactive
same,outcome,[5],inactive
same,AC50,[12],4.38 µM (active)
same,AC50,[8],3.21 µM (active)
O=C(O)c1cc(Oc2ccc(C(F)(F)F)cc2Cl)ccc1[N+](=O)[O-],outcome,[6],inactive
same,outcome,[4],inactive
same,outcome,[5],inactive
same,outcome,[12],inactive
same,outcome,[8],inactive
same,outcome,[9],inactive
same,outcome,[10],inactive
C=C(C)[C@H]1Cc2c(ccc3c2O[C@@H]2COc4cc(OC)c(OC)cc4[C@@H]2C3=O)O1,AC50,[13],12.7 µM (active)
same,AC50,[11],9.92 µM (active)
same,AC50,[7],16 µM (active) and 12.6 µM (active)
same,AC50,[3],22.2 µM (active)
same,outcome,[3],inactive
same,outcome,[4],inactive
same,outcome,[5],inactive
FC(F)C(F)(F)OCC(Cn1cncn1)c1ccc(Cl)cc1Cl (stereo not given),outcome,[6],inactive
same,outcome,[13],inactive
same,outcome,[4],inactive
same,outcome,[5],inactive
same,outcome,[12],inactive
same,outcome,[8],inactive
same,outcome,[9],inactive
same,outcome,[10],inactive
CCOP(=S)(OCC)Oc1ccc2c(C)c(Cl)c(=O)oc2c1,outcome,[6],inactive
same,outcome,[3],inactive
same,outcome,[4],inactive
same,outcome,[5],inactive
same,outcome,[12],inactive
same,AC50,[8],1.67 µM (active)
same,outcome,[9],inactive
same,AC50,[10],1.23 µM (active)
CCOP(=S)(Oc1cnc(C(C)(C)C)nc1)OC(C)C (stereo not given),AC50,[7],73.2 µM (active)
same,outcome,[7],inactive
same,AC50,[3],78.8 µM (active)
same,outcome,[3],inactive
same,outcome,[4],inactive
same,outcome,[5],inactive
C#CC(C)(C)NC(=O)c1cc(Cl)cc(Cl)c1,outcome,[7],inactive
same,AC50,[12],13.4 µM (active)
same,AC50,[8],23.7 µM (active)
same,outcome,[9],inactive
same,AC50,[10],7.45 µM (active)
CCC(=NOC/C=C/Cl)C1=C(O)CC(C2CCOCC2)CC1=O (stereo not given),outcome,[6],inactive
same,outcome,[7],inactive
same,outcome,[3],inactive
same,outcome,[4],inactive
same,outcome,[5],inactive
CCc1cccc(C)c1N(C(=O)CCl)C(C)COC (stereo not given),outcome,[6],inactive
same,outcome,[7],inactive
same,outcome,[3],inactive
same,outcome,[4],inactive
same,outcome,[5],inactive
same,outcome,[12],inactive
same,outcome,[8],inactive
COP(=O)(OC)C(O)C(Cl)(Cl)Cl (stereo not given),outcome,[13],inactive
same,AC50,[11],25.1 µM (active)
same,outcome,[7],inactive
same,outcome,[3],inactive
same,outcome,[4],inactive
same,outcome,[5],inactive
CCNc1nc(Cl)nc(NC(C)(C)C#N)n1,outcome,[6],inactive
same,outcome,[7],inactive
same,outcome,[3],inactive
same,outcome,[4],inactive
same,outcome,[5],inactive
same,outcome,[12],inactive
same,outcome,[8],inactive
same,outcome,[9],inactive
same,outcome,[10],inactive
CCOP(=O)(OCC)Oc1cc(C)nc(C(C)C)n1,outcome,[6],inactive
same,outcome,[13],inactive
same,outcome,[11],inactive
same,outcome,[3],inactive
same,outcome,[4],inactive
same,outcome,[5],inactive
CCOP(=S)(OCC)Oc1cc(C)nc(C(C)C)n1,outcome,[4],inactive
same,outcome,[5],inactive
same,outcome,[12],inactive
same,AC50,[8],6.6 µM (active)
same,AC50,[9],50 µM (active)
same,outcome,[10],inactive
